Consider 90 compounds from ChEMBL document CHEMBL3988442, “University of Dundee, Small-Polar-MMV Screening Library” (2021).

SMILES strings stand for the structures. About 950 (1.4%) of roughly 69,000 compounds showed an effect of 50% or more. The list comes from a sample in which strong results are over-represented; it also holds similar structures and randomly drawn compounds.

This assay concerns Mycobacterium tuberculosis. Description: Cornell M. t heat shock assay. Note: in the data most compounds retested in dose-response had high values. Type of assay: functional, organism-based. Also on record: dose or concentration left out as unconfirmed.
Take `CCn1ccc(NC(=O)CN2C(=O)C(C)(C)c3ccccc32)n1`: the “Percent Effect” value is on record as -16.77%. With `CCc1ccc(CN2C[C@H](OC)[C@H]3COC[C@H]32)o1.O=C(O)C(F)(F)F`, the “Percent Effect” value is on record as 46.3%. `O=C1CC(NCc2ncc[nH]2)CN1CCc1cccc(Cl)c1` (stereo not given): the “Percent Effect” value was 14%. Next, `COc1ccc2nc(C)c(C(=O)NCCN3CCS(=O)(=O)CC3)cc2c1`: 0.03382%. Turning to `CCc1nc(CN2CCCN(C(=O)COCC3CC3)CC2)cs1`, the “Percent Effect” value is 155.1%.

As to `CC(=O)N1CCC12CCN(Cc1ccco1)CC2.O=C(O)C(F)(F)F`, the “Percent Effect” value was -13.47%. As to `Cc1cc(N(C)C)nc(C2CCCNC2)n1.Cl` (stereo not given), the “Percent Effect” value is reported as -4.07%. On to `CCN1CCC2(CCN(c3ncccn3)CC2)C1=O.O=C(O)C(F)(F)F`, for which the “Percent Effect” value was -1.865%. Regarding `CN1CCC(CNC(=O)c2ccc(O)nc2)c2ccccc21` (stereo not given), the “Percent Effect” value is recorded as 10.05%. Next, `Cc1cc(C)n(CC2CCCN2Cc2ncc(C(C)(C)C)o2)n1` (stereo not given): 52.86%; `c1ccc(-c2nc(CNCCn3cccn3)cs2)cc1`: 37.88%. Consider `O=C(O)C(=O)O.c1cc(CN2CCC(c3ccc4c(c3)OCO4)CC2)ccn1`, for which the “Percent Effect” value was -9.586%.

Consider `O=C(c1nn(-c2ccccc2F)cc1O)N1CCCCC1`, for which the “Percent Effect” value is reported as 22.71%. For `Cl.NCc1ccc(Oc2ccc(F)c(F)c2)cc1C(F)(F)F`, the “Percent Effect” value is listed as 1.199%. As for `Cc1cc(C)nc(N2CC=C[C@@H]2C(=O)NCc2ccc3c(c2)OCO3)n1.Cl`, the “Percent Effect” value is 15.24%. `CC(C)n1c(=O)nc2n1C(=O)N(c1ccc(Cl)cc1)C2`: the “Percent Effect” value was 4.407%. Next, `CCc1cnc(CN(C)C2CCN(CC(=O)Nc3nccs3)C2)o1` (stereo not given): 61.16%; `O=C(O)C(F)(F)F.c1cnc(N2CCO[C@H]3CN(CC4CCC4)C[C@H]32)cn1`: 6.326%; `CC(=O)NCC(=O)N1Cc2nccn2CC(COc2cccnc2)C1.O=C(O)C(F)(F)F` (stereo not given): -35.06%.

As to `CCN(CC)CC1CN(Cc2cccc(C#N)c2)Cc2nccn2C1.O=C(O)C(F)(F)F.O=C(O)C(F)(F)F` (stereo not given), the “Percent Effect” value is given as -22.76%. For the compound `Cc1cnn(CC2CN(Cc3nc(-c4ccsc4)no3)CCO2)c1` (stereo not given), the “Percent Effect” value came to 77.9%.

As for `CN(C)CCN1C(=O)CCC12CCCN(C(=O)N(C)C)CC2.O=C(O)C(F)(F)F` (stereo not given), the “Percent Effect” value was -13.38%. `O=C(c1cc[nH]n1)N1CCc2ncnc(NCc3ccccn3)c2CC1`: the “Percent Effect” value was -1.441%.

For the compound `c1cncc(-c2ccc3c(c2)CCC32CCNCC2)c1`, the “Percent Effect” value amounted to 88.51%. Next, `CCN1CCc2c(sc3c2C(=O)NC(/C=C\c2ccccc2)N3)C1` (stereo not given): -24.35%.

As for `Cc1cccc2c1OCCC2NCc1c(C)nn(C)c1N(C)C` (stereo not given), the “Percent Effect” value is on record as -4.09%.

With `O=C(O)C(F)(F)F.O=C1COC2(CCN(CC3CCC3)CC2)CN1c1cncnc1`, the “Percent Effect” value is -21.31%. As for `Cc1cc(-c2cnn(CCNC(=O)c3cc[nH]n3)c2C2CC2)on1`, the “Percent Effect” value came to 53.69%. Regarding `O=S(=O)(CCc1ccccc1)Cc1nc(C2CC2)no1`, the “Percent Effect” value turned out to be 59.77%.

`CN1C(=O)CCC12CCCN(C(=O)c1ccncc1F)C2.O=C(O)C(F)(F)F` (stereo not given): the “Percent Effect” value is 38.17%.

On to `CC(=O)NCCNc1nc(-c2ccccn2)nc2c1c(C)nn2C`, for which the “Percent Effect” value is recorded as -12.81%. Next, `COC(=O)CCc1c(C)nc2cc(O)nn2c1C`: -4.051%; `COc1ncc(NCc2ccsc2)cc1C(N)=O`: -17.59%. `Cc1cccc(Cc2cc(C)nc(C3CCCNC3)c2)c1` (stereo not given): the “Percent Effect” value is -6.804%. Turning to `CN(C)C(=O)C1(C)CN(Cc2cn(C)c3ccc(F)cc23)CCO1` (stereo not given), the “Percent Effect” value amounted to 64.53%. Turning to `Cc1cccc(CN2C(=O)CCC23CCN(C(=O)c2ccco2)CC3)n1.O=C(O)C(F)(F)F`, the “Percent Effect” value is reported as -22.73%. Take `Cc1nnc2n1CCN(Cc1ncc(-c3ccc(Cl)cc3)o1)C2`: the “Percent Effect” value is listed as -15.98%. Next, `CCc1[nH]c2c(CNc3cncc(C(=O)OC)n3)cc(C)cc2c1C`: 0.7071%; `COc1ccccc1CN1C[C@@H]2COC[C@]2(COCc2ccncc2)C1.O=C(O)C(F)(F)F.O=C(O)C(F)(F)F`: -12.91%; `Cn1cc(CN2CC[C@H]3O[C@H](C(=O)Nc4cnccn4)CC[C@H]32)cn1.O=C(O)C(F)(F)F`: -14.77%.

Take `CC(C)CN1CC[C@H]2OCC[C@@H](C(=O)N3CCCO3)[C@@H]2C1.O=C(O)C(F)(F)F`: the “Percent Effect” value is -22.87%.

Turning to `COc1ccc(NC(=O)N2CCCC2c2ccco2)c(OC)c1` (stereo not given), the “Percent Effect” value came to 74.57%. Next, `Cc1nonc1OCCNc1ncnc2sc3c(c12)CCNC3`: 19.66%.

Consider `CNC(=O)C1Cn2ccnc2C2(CCN(Cc3cccnc3)CC2)O1.O=C(O)C(F)(F)F.O=C(O)C(F)(F)F.O=C(O)C(F)(F)F` (stereo not given), for which the “Percent Effect” value was -3.867%.

Turning to `O=C(NC1CCCC1)c1nc2c(o1)CN(CCO)C2`, the “Percent Effect” value worked out at 51.46%. Turning to `O=C(c1ccccc1)N1CC[C@H]2C[C@@H](c3nnc(C4CC4)o3)O[C@@H]2C1`, the “Percent Effect” value is 48.55%. As for `O=C(NCCc1c[nH]c2ccccc12)C1(n2cnnn2)CCCCC1`, the “Percent Effect” value is given as 102.3%. Turning to `O=C(Nc1cccnc1-n1cc(Cl)cn1)C1CCCC1`, the “Percent Effect” value was determined as 16.14%. For `O=C(O)C(F)(F)F.O=C1N(CC2CC2)CCC12CCCN(c1ncc(F)cn1)C2` (stereo not given), the “Percent Effect” value was determined as 23.17%. As for `O=CO.c1cc2nccc(CC3CCCN(C4CCOCC4)CC3)c2cn1` (stereo not given), the “Percent Effect” value was -0.8025%. Take `Cc1oncc1C(=O)N1CCc2ncnc(-c3cnn(C)c3)c2CC1.O=C(O)C(F)(F)F`: the “Percent Effect” value is -24.59%. Take `O=C(C1=CCCC1)N1CCC2(CC1)CC(Oc1cccnc1)CO2.O=C(O)C(F)(F)F` (stereo not given): the “Percent Effect” value came to -14.4%. As to `c1ccc(-c2nc3c(c(NCCCn4cncn4)n2)CCNCC3)nc1`, the “Percent Effect” value came to 8.8%. As to `Cl.c1cnc(Nc2cncc(C3CCCN3)n2)cn1` (stereo not given), the “Percent Effect” value is given as 54.88%. For the compound `Cc1ccc(CNCCC(O)(c2nccn2C)C(F)(F)F)o1` (stereo not given), the “Percent Effect” value is -16.27%. Take `Cc1nc(C2CN(Cc3scnc3C)CCO2)cc(N(C)C)n1` (stereo not given): the “Percent Effect” value is given as -20.95%. `Cl.NC(=O)C1CN(c2ccc(F)cc2)CCN1` (stereo not given): the “Percent Effect” value worked out at 7.399%. On to `O=C(O)C(F)(F)F.O=C(O)C(F)(F)F.c1ccc(OCC2C[C@@H]3[C@@H](C2)OCCN3Cc2ccoc2)nc1` (stereo not given in full), for which the “Percent Effect” value stood at 14.26%. For `COc1c(C2CCCN2CC(=O)Nc2nc(C)cs2)c(C)nn1C` (stereo not given), the “Percent Effect” value is given as 75.33%. Turning to `CO[C@H]1C(=O)N(C)C2(CCNCC2)[C@@H]1C(=O)Nc1ccccc1`, the “Percent Effect” value was 47.74%. Take `CC(C)CN1C[C@H]2CCN(Cc3cccnc3)CC[C@H]2S1(=O)=O.O=C(O)C(F)(F)F.O=C(O)C(F)(F)F`: the “Percent Effect” value is reported as -7.462%. On to `Cc1nc(Nc2ncc(C)s2)cc(C2CCCN2)n1.Cl` (stereo not given), for which the “Percent Effect” value came to 6.055%. Turning to `CCC1(CC)Cc2ccccc2-c2nc(CN(C)C)nc(O)c21`, the “Percent Effect” value is 51.81%. Regarding `O=C(CN1CCCC1c1nc2cc(F)ccc2[nH]1)NCc1ccccn1` (stereo not given), the “Percent Effect” value is recorded as -20.62%. Next, `Cc1cc(N2CCN(Cc3cn(C)nc3C)CC2)cc(C2CCNC2)n1.Cl` (stereo not given): -5.922%.

With `C[C@]1(O)CN(Cc2ncc[nH]2)CC[C@@H]1Oc1cccc(F)c1`, the “Percent Effect” value was -7.197%. Take `Cc1cc(NC2CCN(c3ccc(F)cc3)CC2)n2nc(C)cc2n1`: the “Percent Effect” value is reported as 11.63%.

Turning to `Cc1ccc(CN(CCCN2CCOCC2)Cc2cnc(C)n2C)o1.O=C(O)CC(O)(CC(=O)O)C(=O)O`, the “Percent Effect” value is on record as -5.16%.

`COc1cccc(C2CCN(c3ccc4cc[nH]c4n3)C2)c1OC` (stereo not given): the “Percent Effect” value is 36.99%.

Turning to `Cc1cc(C)cc(N2CCN(C(=O)CCN3C[C@@H]4CC[C@H]3C4)CC2=O)c1`, the “Percent Effect” value is listed as -4.633%. Turning to `CS(=O)(=O)CC(=O)N1C[C@H]2CCC[C@@]2(COCc2ccccn2)C1.O=C(O)C(F)(F)F`, the “Percent Effect” value turned out to be 1.254%.

Turning to `OCCOc1cc(F)ccc1NCc1cccc(F)c1F`, the “Percent Effect” value was -41.85%.

As for `CCN1CCC2(CCN(Cc3ccc(OC)cc3)CC2)C1=O.O=C(O)C(F)(F)F`, the “Percent Effect” value stood at -24.62%. Next, `CCC(C)(C)NC(=O)c1ncn2c1CN(C)S(=O)(=O)c1ccccc1-2.O=C(O)C(F)(F)F`: -13.28%; `Fc1ccc(N2CCCN(c3ccc(Cn4ccnc4)cn3)CC2)cc1`: 107.2%. Turning to `Cc1cc(C)n(CC2CCCN2C(=O)c2cccnc2N(C)C)n1` (stereo not given), the “Percent Effect” value is -10.54%.

In the case of `CC(=O)N1N=C(c2ccccc2)OC1C(=O)N(C)CCc1ccccc1` (stereo not given), the “Percent Effect” value is given as 0.1011%. On to `COc1cccc2sc(N3CC(OC(C)=O)C3)nc12`, for which the “Percent Effect” value is recorded as 4.303%. Next, `Cc1nc(-n2nc(-c3cccs3)cc2N)[nH]c(=O)c1C`: 103.7%; `N#Cc1cccc(C(=O)N2CC[C@H]3[C@H]2CCN3CC2CC2)c1.O=C(O)C(F)(F)F`: -24.15%; `Cc1nc(C2(O)CCCNCC2)sc1CCOc1ccccc1F.Cl` (stereo not given): -4.166%.

As to `Cc1cc(N2CCCC2c2nnc3n2CCCCC3)nc(N)n1` (stereo not given), the “Percent Effect” value is -8.114%. On to `COCC1CN(Cc2ccc3c(c2)OCO3)Cc2ncn(C)c21.O=C(O)C(F)(F)F.O=C(O)C(F)(F)F` (stereo not given), for which the “Percent Effect” value was -21.56%. Take `Cc1ccc(CN2CC[C@H]3NC(=O)CC[C@@H]32)o1.O=C(O)C(F)(F)F`: the “Percent Effect” value worked out at -7.125%. Next, `CC1c2ncc(CN3CCN(C)CC3)n2CCN1Cc1ccsc1.O=C(O)C(F)(F)F.O=C(O)C(F)(F)F.O=C(O)C(F)(F)F` (stereo not given): -30.83%; `CC(=O)c1ccc(NC(=O)N[C@H](C(=O)O)C(C)C)cc1`: -1.764%; `Cc1ccc(CN(CCCn2ccnc2)Cc2c[nH]cn2)s1.O=C(O)CC(O)(CC(=O)O)C(=O)O`: -3.628%. On to `CN1CCN(C(=O)CCc2cccnc2)c2ccc(F)cc21`, for which the “Percent Effect” value is on record as 15.62%.

In the case of `Cc1nc(-c2ccccc2)cc2nn(CC(N)=O)c(=O)n12`, the “Percent Effect” value was found to be 80.99%. For the compound `COCCN(C)Cc1cc(Cl)ccc1OCC(O)CN1CCCCCC1` (stereo not given), the “Percent Effect” value was 4.611%.
